{
  "source": "PubChem BioAssay (Tox21)",
  "key": {"[1]": {"assay": "cAMP Responsive Elements (CRE) small molecule antagonists, cell-based qHTS assay: qHTS cell viability counter screen (AID 2060913); also: nearly all actives have a fitted effect of over 40% in size", "details": "CRE-bla HEK293T viability, CellTiter-Glo luminescence, 5 h; series mostly up to 92.4 µM", "method_in_brief": "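Cytotoxicity read in the same wells as the CRE-bla HEK293T antagonist assay: after 3 h compound with 0.25 uM NKH477 final and 2 h beta-lactamase substrate, CellTiter-Glo luminescence measured.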"}, "[2]": {"assay": "cAMP Responsive Elements (CRE) small molecule agonists, cell-based qHTS assay: qHTS cell viability counter screen (AID 2060914); also: nearly all actives have a fitted effect of over 50% in size", "details": "CRE-bla HEK293T viability, CellTiter-Glo luminescence, 5 h; series mostly up to 92.4 µM", "method_in_brief": "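Cells are seeded and incubated 18 h, treated with compounds in DMSO for 3 h, read for the bla reporter, then given CellTiter-Glo; luminescence is measured after 30 min at room temperature.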"}},
  "note": "Records with an inconclusive call do not appear. A call without a number means that no potency is given here. Values without a mark were called inactive. Activity calls are given as the source filed them. Calls follow the shape of the dose curve; as a rule, active = well fitted cell-killing curve with a large enough effect in the repeat runs; inconclusive = weak or mixed curves, or effect the other way; inactive = flat fitted curve, though single readings scatter.",
  "data": [
    {"smiles": "CC1(C)NC(=O)N(c2ccc([N+](=O)[O-])c(C(F)(F)F)c2)C1=O", "values": [
      {"measurement": "Potency", "setting": "[1]", "value": "inactive"},
      {"measurement": "Potency", "setting": "[2]", "value": "inactive"}
    ]},
    {"smiles": "C[C@H]1O[C@@H](n2cc(F)c(=O)[nH]c2=O)[C@H](O)[C@@H]1O", "values": [
      {"measurement": "Potency", "setting": "[1]", "value": "inactive"},
      {"measurement": "Potency", "setting": "[2]", "value": "inactive"}
    ]},
    {"smiles": "OCC(F)(F)F", "values": [
      {"measurement": "Potency", "setting": "[1]", "value": "inactive"},
      {"measurement": "Potency", "setting": "[2]", "value": "inactive"}
    ]},
    {"smiles": "CN(C)C(=O)COC(=O)Cc1ccc(OC(=O)c2ccc(N=C(N)N)cc2)cc1", "values": [
      {"measurement": "Potency", "setting": "[1]", "value": "inactive"},
      {"measurement": "Potency", "setting": "[2]", "value": "inactive"}
    ]},
    {"smiles": "CCCCCCCCCCCCCCCCCl", "values": [
      {"measurement": "viability change, negative = cytotoxic", "setting": "[1]", "value": "3.61% [at 18.9 µM]"},
      {"measurement": "activity change, negative = cytotoxicity", "setting": "[2]", "value": "-18.4% [at 18.9 µM]"}
    ]},
    {"smiles": "Cc1cc(O)ccc1N", "values": [
      {"measurement": "Potency", "setting": "[1]", "value": "inactive"},
      {"measurement": "Potency", "setting": "[2]", "value": "inactive"}
    ]},
    {"smiles": "C=C(C)C1CC=C(C)C(O)C1", "note": "(stereo unspecified)", "values": [
      {"measurement": "Potency", "setting": "[1]", "value": "inactive"},
      {"measurement": "Potency", "setting": "[2]", "value": "inactive"}
    ]},
    {"smiles": "CCOC(=O)CC(CC(=O)OCC)(OC(C)=O)C(=O)OCC", "values": [
      {"measurement": "Potency", "setting": "[1]", "value": "inactive"},
      {"measurement": "Potency", "setting": "[2]", "value": "inactive"}
    ]}
  ]
}
